Measured values: PubChem BioAssay (EPA / NIEHS)
Values joined by “and” are separate entries in the source; they are usually repeats but may differ in a detail not shown here. Identical values can stand only once. Records with an inconclusive call do not appear. More than one record can exist for a structure, and the calls need not agree. Active and inactive are the calls of the source. The calls were made as follows, unless noted: active = hit-call score of the fitted dose curve at least 0.9, where 1 is the maximum; inactive = score below 0.9.

Tests used:
[1] = target: Paired box protein Pax-6 (Homo sapiens) (UniProt P26367); experiment: ATG_Pax6_CIS: Attagene CIS-FACTORIAL HepG2 Assay for human Paired Box 6 (PAX6) (AID 2282956); conditions: HepG2 CIS-FACTORIAL PAX6 reporter transcription, RNA readout; actives raise or lower the signal
Sequence of Paired box protein Pax-6 (Homo sapiens) (P26367 whole entry, looked up): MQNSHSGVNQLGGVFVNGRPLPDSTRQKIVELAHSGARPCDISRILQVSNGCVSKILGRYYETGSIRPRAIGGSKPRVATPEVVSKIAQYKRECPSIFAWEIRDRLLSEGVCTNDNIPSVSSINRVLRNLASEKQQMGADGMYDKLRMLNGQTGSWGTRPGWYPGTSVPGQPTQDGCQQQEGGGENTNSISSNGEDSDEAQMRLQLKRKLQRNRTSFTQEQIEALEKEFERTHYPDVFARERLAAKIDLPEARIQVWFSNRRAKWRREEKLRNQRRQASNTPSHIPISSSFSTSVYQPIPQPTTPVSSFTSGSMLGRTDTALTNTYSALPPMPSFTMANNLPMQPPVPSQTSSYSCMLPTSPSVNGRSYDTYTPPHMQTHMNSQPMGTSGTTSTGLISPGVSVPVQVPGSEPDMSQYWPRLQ
Outline: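 Multiplexed cis-reporter HepG2 system; 24 h treatment; reporter mRNA read by RT-PCR/CE fluorescence; bidirectional fit vs DMSO.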

[2] = ATG_PXRE_CIS: Attagene CIS-FACTORIAL HepG2 Assay for human Pregnane X Receptor Element (PXRE) (AID 2282957); conditions: HepG2 Attagene CIS-FACTORIAL PXRE reporter, mRNA; actives raise or lower the signal
Outline: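 HepG2 cells transiently transfected with cis-regulated multiple reporter transcription units; endogenous factor activity measured as reporter mRNA 24 h after dosing. RT-PCR, fluorescent primer extension, HpaI digestion, capillary electrophoresis; bidirectional fit versus DMSO baseline.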

[3] = ATG_RORE_CIS: Attagene CIS-FACTORIAL HepG2 Assay for human RAR-related Orphan Receptor Element (RORE) (AID 2282959); conditions: HepG2 Attagene cis-factorial RORE reporter, mRNA; actives raise or lower the signal
Outline: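 A 24-hour exposure of transfected HepG2 hepatoma cells precedes RNA isolation and reporter RT-PCR. Labeled products are digested with HpaI and resolved by capillary electrophoresis, with gain or loss of signal scored relative to DMSO.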

[4] = ATG_Sox_CIS: Attagene CIS-FACTORIAL HepG2 Assay for human SRY-box transcription factor (SOX) (AID 2282960); conditions: HepG2 Attagene cis-factorial SOX reporter, mRNA; actives raise or lower the signal
Outline: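 HepG2, cis reporter units, 24 h exposure. Reporter mRNA: RT-PCR → FAM labelling → HpaI → CE fluorescence. Bidirectional fit vs DMSO.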

[5] = target: Transcription factor Sp1 (Homo sapiens) (UniProt P08047); experiment: ATG_Sp1_CIS: Attagene CIS-FACTORIAL HepG2 Assay for human Specificity Protein 1 (Sp1) (AID 2282961); conditions: HepG2 Sp1 cis-reporter transcription, actives raise or lower the signal
Sequence of Transcription factor Sp1 (Homo sapiens) (P08047 whole entry, looked up, the tested form may be a part): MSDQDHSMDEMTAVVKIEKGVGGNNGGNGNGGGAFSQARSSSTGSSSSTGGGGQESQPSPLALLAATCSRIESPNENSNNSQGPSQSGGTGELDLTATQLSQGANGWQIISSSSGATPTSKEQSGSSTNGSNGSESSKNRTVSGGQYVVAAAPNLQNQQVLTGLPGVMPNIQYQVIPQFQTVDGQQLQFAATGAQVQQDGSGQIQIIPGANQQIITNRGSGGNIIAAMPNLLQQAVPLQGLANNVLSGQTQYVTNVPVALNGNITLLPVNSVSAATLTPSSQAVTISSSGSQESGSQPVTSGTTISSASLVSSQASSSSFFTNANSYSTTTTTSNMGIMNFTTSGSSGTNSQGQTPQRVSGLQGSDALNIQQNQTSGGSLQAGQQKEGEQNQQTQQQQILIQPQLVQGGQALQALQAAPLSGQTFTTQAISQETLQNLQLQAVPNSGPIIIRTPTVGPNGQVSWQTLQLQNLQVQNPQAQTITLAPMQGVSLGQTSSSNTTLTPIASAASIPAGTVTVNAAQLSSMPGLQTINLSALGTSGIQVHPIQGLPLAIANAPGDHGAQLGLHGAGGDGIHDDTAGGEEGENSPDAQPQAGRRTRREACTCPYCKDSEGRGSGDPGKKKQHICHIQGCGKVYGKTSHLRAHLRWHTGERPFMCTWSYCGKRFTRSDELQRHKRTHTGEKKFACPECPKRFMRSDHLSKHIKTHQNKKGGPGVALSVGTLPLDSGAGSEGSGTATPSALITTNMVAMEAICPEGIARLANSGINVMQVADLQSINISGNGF
Outline: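 Liver-derived HepG2 cells, cis-element reporter library, 24 h treatment; RNA isolated, cDNA amplified with reporter-specific primers, FAM-labeled fragments sized on capillary analyzer. DMSO baseline, bidirectional curve fit.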

[6] = ATG_SREBP_CIS: Attagene CIS-FACTORIAL HepG2 Assay for human Sterol Regulatory Element Binding (SREBP) (AID 2282962); conditions: HepG2 Attagene cis-factorial SREBP reporter, mRNA; actives raise or lower the signal
Outline: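 mRNA induction of transfected cis-promoter reporters in HepG2 cells, 24 h post-dose. Detection: RT-PCR with 6-FAM-labelled products, HpaI digest, capillary electrophoresis. DMSO served as negative control and baseline.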

[7] = target: Signal transducer and activator of transcription 3 (Homo sapiens) (UniProt P40763); experiment: ATG_STAT3_CIS: Attagene CIS-FACTORIAL HepG2 Assay for human Signal Transducer and Activator of Transcription 3 (STAT3) (AID 2282963); conditions: HepG2, Attagene cis-factorial STAT3 reporter transcription; actives raise or lower the signal
Sequence of Signal transducer and activator of transcription 3 (Homo sapiens) (P40763 whole entry, looked up): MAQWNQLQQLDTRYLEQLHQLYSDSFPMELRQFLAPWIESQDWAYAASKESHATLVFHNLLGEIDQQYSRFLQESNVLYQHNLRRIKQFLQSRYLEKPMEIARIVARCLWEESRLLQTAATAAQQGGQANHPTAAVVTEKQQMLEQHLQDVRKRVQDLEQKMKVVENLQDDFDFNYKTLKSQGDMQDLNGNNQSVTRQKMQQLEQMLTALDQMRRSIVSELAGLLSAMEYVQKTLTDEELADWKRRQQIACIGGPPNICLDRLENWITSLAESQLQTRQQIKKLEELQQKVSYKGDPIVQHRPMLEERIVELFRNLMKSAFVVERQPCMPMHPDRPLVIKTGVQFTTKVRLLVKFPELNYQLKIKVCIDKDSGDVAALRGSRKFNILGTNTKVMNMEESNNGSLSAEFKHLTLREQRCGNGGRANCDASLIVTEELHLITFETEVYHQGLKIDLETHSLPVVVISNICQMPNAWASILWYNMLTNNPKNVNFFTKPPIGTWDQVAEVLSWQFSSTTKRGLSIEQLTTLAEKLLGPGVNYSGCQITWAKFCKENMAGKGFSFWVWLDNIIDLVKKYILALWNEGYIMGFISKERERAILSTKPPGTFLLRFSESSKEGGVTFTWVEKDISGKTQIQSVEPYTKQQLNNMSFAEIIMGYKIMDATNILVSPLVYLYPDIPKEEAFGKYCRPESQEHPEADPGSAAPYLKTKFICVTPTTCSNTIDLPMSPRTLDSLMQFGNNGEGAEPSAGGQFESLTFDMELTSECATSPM
Outline: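 Endogenous STAT3-responsive cis-element activity was read in transiently transfected HepG2 cells after 24 h treatment. Reporter transcripts were quantified via RT-PCR and capillary electrophoresis, with DMSO as negative control and bidirectional curve fitting.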

[8] = ATG_TA_CIS: Attagene CIS-FACTORIAL HepG2 Assay for human TA Basal Promoter (AID 2282964); conditions: HepG2 Attagene CIS-factorial TA basal promoter reporter; actives raise or lower the signal
Outline: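 Transient MRTU transfection of HepG2 preceded 24 h compound exposure. Reporter mRNA levels were then read by RT-PCR with capillary electrophoresis, and this background-control endpoint was fitted bidirectionally to DMSO.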

[9] = ATG_TCF_b_cat_CIS: Attagene CIS-FACTORIAL HepG2 Assay for human T-Cell-Factor with beta-catenin (TCF/b-cat) (AID 2282965); conditions: HepG2 TCF/beta-catenin cis-reporter transcription, actives raise or lower the signal
Outline: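 Endogenous transcription factor activity is captured through cis-promoter reporter constructs transiently introduced into human HepG2 liver cells. Induced reporter mRNA is measured after 24 h and fitted bidirectionally relative to DMSO.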

[10] = ATG_TAL_CIS: Attagene CIS-FACTORIAL HepG2 Assay for human TAL Basal Promoter (AID 2282966); conditions: HepG2 Attagene cis-factorial TAL promoter reporter; actives raise or lower the signal;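 also: background control endpoint measuring basal TAL promoter reporter mRNA not a specific factor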
Outline: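 HepG2 cells were transiently transfected with promoter-driven multiplexed reporter units and dosed for 24 h. Reporter mRNA was measured by RT-PCR with capillary electrophoresis fluorescence; bidirectional fits used DMSO as baseline, serving as a background control.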

[11] = ATG_TGFb_CIS: Attagene CIS-FACTORIAL HepG2 Assay for human Transforming Growth Factor (TGF) (AID 2282967); conditions: HepG2 Attagene CIS TGFb reporter, mRNA transcription; actives raise or lower the signal
Outline: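 After a 24-hour incubation with compound, transfected HepG2 cells were lysed for RNA; reporter cDNA was amplified, fluorescently end-labeled and separated by CE. DMSO served as baseline for bidirectional fits.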

[12] = ATG_VDRE_CIS: Attagene CIS-FACTORIAL HepG2 Assay for human Vitamin D Receptor Element (VDRE) (AID 2282968); conditions: HepG2 VDRE cis-reporter transcription, actives raise or lower the signal
Outline: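 Reporter mRNA induction, quantified by capillary electrophoresis of fluorescently labelled RT-PCR products, was read 24 h after dosing HepG2 cells carrying transiently transfected cis-regulated reporter units; gain or loss relative to DMSO.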

[13] = target: X-box-binding protein 1 (Homo sapiens) (UniProt P17861); experiment: ATG_Xbp1_CIS: Attagene CIS-FACTORIAL HepG2 Assay for human X-box Binding Protein 1 (XBP1) (AID 2282972); conditions: HepG2 XBP1 cis-element reporter, Attagene multiplex; actives raise or lower the signal
Sequence of X-box-binding protein 1 (Homo sapiens) (P17861 whole entry, looked up, the tested form may be a part): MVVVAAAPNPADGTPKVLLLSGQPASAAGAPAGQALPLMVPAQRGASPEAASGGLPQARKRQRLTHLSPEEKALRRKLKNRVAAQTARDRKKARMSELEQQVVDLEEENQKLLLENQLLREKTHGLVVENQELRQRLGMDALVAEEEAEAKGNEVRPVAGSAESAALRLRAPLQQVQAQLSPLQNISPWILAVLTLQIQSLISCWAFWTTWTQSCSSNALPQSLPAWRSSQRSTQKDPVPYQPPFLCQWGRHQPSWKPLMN
Outline: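 Fluorescence-labelled cDNA fragments from reporter transcripts, separated by capillary electrophoresis, give the signal. Source: HepG2 cells transfected with promoter-driven reporter units, harvested 24 h post-dose. DMSO served as reference for bidirectional curve fitting.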

[14] = ATG_GAL4_TRANS: Attagene TRANS-FACTORIAL HepG2 Assay for GAL4 (Internal Marker) (AID 2282976; active = hit-call score of the fitted dose curve at least 0.9, where 1 is the maximum); conditions: HepG2 Attagene TRANS GAL4 internal marker reporter
Outline: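 HepG2 cells transiently transfected with multiplexed GAL4-UAS reporter constructs were dosed for 24 h. Reporter mRNA was measured by RT-PCR, 6-FAM primer extension, HpaI digestion and capillary electrophoresis, and gain of signal was fitted relative to DMSO.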

[15] = ATG_PPRE_CIS: Attagene CIS-FACTORIAL HepG2 Assay for human Peroxisome Proliferator-activated Response Element (PPRE) (AID 2282958); conditions: HepG2 PPRE cis-element reporter, Attagene transcription factor profiling; actives raise or lower the signal
Outline: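 PPRE activity in HepG2: transient cis-reporter transfection, 24 h compound incubation, reporter mRNA by RT-PCR and CE fluorescence; gain/loss fitted against DMSO.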

[16] = target: Steroid hormone receptor ERR1 (Homo sapiens) (UniProt P11474); experiment: ATG_ERRa_TRANS: Attagene TRANS-FACTORIAL HepG2 Assay for human Estrogen-Related Receptor alpha (ERRa) (AID 2282971; active = hit-call score of the fitted dose curve at least 0.9, where 1 is the maximum); conditions: HepG2 Attagene TRANS reporter, ERRa transactivation
Sequence of Steroid hormone receptor ERR1 (Homo sapiens) (P11474 whole entry, looked up, the tested form may be a part): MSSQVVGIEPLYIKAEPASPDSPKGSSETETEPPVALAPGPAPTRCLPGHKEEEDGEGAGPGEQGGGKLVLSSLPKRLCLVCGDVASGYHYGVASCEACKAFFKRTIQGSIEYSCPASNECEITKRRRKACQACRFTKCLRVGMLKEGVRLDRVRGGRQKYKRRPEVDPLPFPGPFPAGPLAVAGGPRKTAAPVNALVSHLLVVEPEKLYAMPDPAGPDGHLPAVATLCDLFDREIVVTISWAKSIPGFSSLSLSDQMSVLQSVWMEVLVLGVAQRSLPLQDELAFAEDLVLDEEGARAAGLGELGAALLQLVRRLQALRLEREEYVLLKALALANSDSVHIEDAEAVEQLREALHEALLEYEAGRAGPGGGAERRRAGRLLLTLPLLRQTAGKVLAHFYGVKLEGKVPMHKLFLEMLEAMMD
Outline: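 HepG2 cells transiently transfected with multiplexed GAL4-UAS reporter units reading chimeric ERRa-Gal4 activity; 24 h compound exposure. Reporter mRNA measured by RT-PCR, 6-FAM labelling, HpaI digest and capillary electrophoresis; gain of signal fitted versus DMSO baseline.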

[17] = target: Estrogen-related receptor gamma (Homo sapiens) (UniProt P62508); experiment: ATG_ERRg_TRANS: Attagene TRANS-FACTORIAL HepG2 Assay for human Estrogen-Related Receptor gamma (ERRg) (AID 2282977; active = hit-call score of the fitted dose curve at least 0.9, where 1 is the maximum;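 also: hits increase reporter signal over DMSO so potencies reflect activators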); conditions: HepG2 Attagene TRANS reporter, ERRg transactivation
Sequence of Estrogen-related receptor gamma (Homo sapiens) (P62508 whole entry, looked up, the tested form may be a part): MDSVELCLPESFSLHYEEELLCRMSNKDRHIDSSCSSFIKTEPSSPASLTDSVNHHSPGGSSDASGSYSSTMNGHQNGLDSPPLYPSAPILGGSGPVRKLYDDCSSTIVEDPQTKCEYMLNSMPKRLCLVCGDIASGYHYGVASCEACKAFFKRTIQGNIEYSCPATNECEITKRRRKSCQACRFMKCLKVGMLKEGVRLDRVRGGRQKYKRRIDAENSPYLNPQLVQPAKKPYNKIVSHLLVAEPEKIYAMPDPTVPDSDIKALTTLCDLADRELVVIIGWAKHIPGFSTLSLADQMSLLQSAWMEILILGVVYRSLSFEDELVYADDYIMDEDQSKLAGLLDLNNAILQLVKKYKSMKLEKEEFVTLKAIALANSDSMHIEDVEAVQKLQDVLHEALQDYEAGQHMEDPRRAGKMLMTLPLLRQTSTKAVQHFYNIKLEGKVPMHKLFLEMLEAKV
Outline: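 HepG2 cells transiently transfected with multiplexed GAL4-UAS reporter units driven by chimeric NR-Gal4 proteins; 24 h exposure. Reporter mRNA quantified by RT-PCR, fluorescent labelling, HpaI digestion and capillary electrophoresis; gain of signal vs DMSO.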

[18] = target: Estrogen receptor (Homo sapiens) (UniProt P03372); experiment: ATG_ERa_TRANS: Attagene TRANS-FACTORIAL HepG2 Assay for human Estrogen Receptor alpha (ERa) (AID 2282970; active = hit-call score of the fitted dose curve at least 0.9, where 1 is the maximum); conditions: HepG2 Attagene TRANS ERa GAL4 reporter, mRNA
Sequence of Estrogen receptor (Homo sapiens) (P03372 whole entry, looked up, the tested form may be a part): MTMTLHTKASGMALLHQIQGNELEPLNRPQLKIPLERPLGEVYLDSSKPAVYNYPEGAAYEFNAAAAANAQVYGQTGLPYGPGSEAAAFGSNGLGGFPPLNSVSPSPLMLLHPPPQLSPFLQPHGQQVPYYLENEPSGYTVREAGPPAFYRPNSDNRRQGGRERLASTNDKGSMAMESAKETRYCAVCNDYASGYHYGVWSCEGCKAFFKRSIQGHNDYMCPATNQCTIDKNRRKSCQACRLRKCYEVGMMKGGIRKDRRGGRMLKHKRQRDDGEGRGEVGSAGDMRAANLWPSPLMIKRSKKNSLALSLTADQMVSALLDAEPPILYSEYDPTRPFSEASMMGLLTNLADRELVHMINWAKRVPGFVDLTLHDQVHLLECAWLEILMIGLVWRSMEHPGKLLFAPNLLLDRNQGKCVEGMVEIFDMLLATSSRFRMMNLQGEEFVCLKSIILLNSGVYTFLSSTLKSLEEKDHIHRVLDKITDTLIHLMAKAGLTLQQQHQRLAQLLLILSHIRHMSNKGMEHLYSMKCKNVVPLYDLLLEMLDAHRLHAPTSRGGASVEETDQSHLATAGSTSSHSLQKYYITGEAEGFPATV
Outline: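 HepG2 cells transiently transfected with multiplexed GAL4-UAS reporter units; ERa activity read via exogenous chimeric NR-Gal4 protein. After 24 hour compound exposure, reporter mRNA measured by RT-PCR with 6-FAM labelling and capillary electrophoresis; gain-of-signal fitted relative to DMSO.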

[19] = target: Nuclear receptor subfamily 1 group I member 3 (Homo sapiens) (UniProt Q14994); experiment: ATG_CAR_TRANS: Attagene TRANS-FACTORIAL HepG2 Assay for human Constitutive Androstane Receptor (CAR) (AID 2282969; active = hit-call score of the fitted dose curve at least 0.9, where 1 is the maximum;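 also: activators raise reporter mRNA above DMSO so AC50 marks induction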); conditions: HepG2 Attagene TRANS-FACTORIAL CAR reporter
Sequence of Nuclear receptor subfamily 1 group I member 3 (Homo sapiens) (Q14994 whole entry, looked up, the tested form may be a part): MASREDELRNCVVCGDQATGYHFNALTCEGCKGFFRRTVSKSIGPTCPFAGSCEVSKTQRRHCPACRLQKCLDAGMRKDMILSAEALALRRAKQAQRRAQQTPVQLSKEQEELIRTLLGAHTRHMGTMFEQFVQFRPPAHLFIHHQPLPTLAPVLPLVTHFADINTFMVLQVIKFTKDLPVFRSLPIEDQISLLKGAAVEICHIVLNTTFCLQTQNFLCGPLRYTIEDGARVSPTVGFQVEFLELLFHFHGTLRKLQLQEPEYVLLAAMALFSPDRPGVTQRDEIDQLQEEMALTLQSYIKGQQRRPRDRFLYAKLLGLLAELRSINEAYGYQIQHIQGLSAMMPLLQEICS
Outline: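 Readout is reporter mRNA induction, quantified by fluorescent primer extension and capillary electrophoresis after RT-PCR. Cells were HepG2 transiently carrying chimeric NR-Gal4 constructs with GAL4-UAS reporters, treated for 24 h; activity scored upward from DMSO.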

Measured: AC50

CC(O)CC(C)(C)O (configuration not stated)
inactive: [1] | [2] | [3] | [4] | [5] | [6] | [7] | [8] | [9] | [10] | [11] | [12] | [13] | [14]
active: [2] 37500 nM | [13] 12.2 nM

CCN(Cc1cccnc1)C(=O)c1cccc(Cl)c1[C@]1(C)C(=O)N(Cc2ccc(OC)cc2OC)c2ccc(Cl)cc21
active: [1] 3.83 µM | [2] 143 nM | [3] 2.74 µM | [6] 3.23 µM | [8] 4.5 µM | [9] 5.44 µM | [12] 1.42 µM | [13] 4010 nM
inactive: [15] | [4] | [5] | [7] | [10] | [11] | [14]

CC/C(=C(/CC)c1ccc(O)cc1)c1ccc(O)cc1
inactive: [1] | [4] | [5] | [6] | [7] | [8] | [10] | [11] | [12] | [13] | [14]
active: [1] 14.9 µM and 5.16 µM | [4] 11.1 µM | [5] 18.2 µM | [12] 8.27 µM and 6.68 µM and 8.92 µM | [13] 14.4 µM [middle of 4 runs]

C[C@]12CC[C@@H]3c4ccc(O)cc4CC[C@H]3[C@@H]1CC[C@H]2O
inactive: [1] | [2] | [15] | [3] | [4] | [5] | [6] | [7] | [8] | [9] | [10] | [11] | [12] | [16] | [13] | [14] | [17]
active: [2] 7.87 µM and 6.41 µM and 4.84 µM | [6] 27.6 µM | [9] 27.3 µM | [12] 19.8 µM

CCOC(=O)O[C@H](C)OC(=O)c1ccc2c(c1)cc(C(=O)NC1CCN(C(C)C)CC1)n2Cc1cc(-c2ccc(Cl)s2)on1
active: [5] 60 µM | [6] 33 µM
not listed: [16] | [17] | [19]
inactive: all other assays above

Cc1ccc2oc(CN(Cc3ccccc3)C(=O)Nc3c(F)cc(F)cc3F)c(-c3ccc(Cl)cc3)c2c1
active: [2] 630 nM
not listed: [14] | [15] | [17] | [18] | [19]
inactive: all other assays above

Oc1ccccc1
not listed: [9] | [12] | [16] | [17] | [18]
inactive: all other assays above
